PubChem BioAssay (NCI)
Compounds without any hit were thinned out: in the full panel of roughly 83,000, 20% have a hit.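 Cells were grown in 96-well plates and exposed to the test compound at a single concentration for 48 hours; results are reported as percent growth, with values below 10 considered active.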 Unmarked numbers belong to inactive results. Active and inactive are the calls of the source.

Tests used:
Assay in all cases: NCI-60 one-dose screen, 48 h (100 = growth as untreated, 0 = no growth, -100 = all killed)
Details in all cases: 10 µM
786-0 renal = tested on: 786-0 renal
MALME-3M melanoma = tested on: MALME-3M melanoma
SF-268 CNS = tested on: SF-268 CNS
SF-295 CNS = tested on: SF-295 CNS
UACC-257 melanoma = tested on: UACC-257 melanoma
PC-3 prostate = tested on: PC-3 prostate
UACC-62 melanoma = tested on: UACC-62 melanoma
SK-MEL-28 melanoma = tested on: SK-MEL-28 melanoma
SK-MEL-2 melanoma = tested on: SK-MEL-2 melanoma
EKVX NSCLC = tested on: EKVX NSCLC
SN12C renal = tested on: SN12C renal
UO-31 renal = tested on: UO-31 renal
TK-10 renal = tested on: TK-10 renal
ACHN renal = tested on: ACHN renal
CAKI-1 renal = tested on: CAKI-1 renal
A498 renal = tested on: A498 renal
OVCAR-8 ovarian = tested on: OVCAR-8 ovarian
OVCAR-5 ovarian = tested on: OVCAR-5 ovarian
IGROV1 ovarian = tested on: IGROV1 ovarian
OVCAR-3 ovarian = tested on: OVCAR-3 ovarian

SMILES: COc1ccc(Cn2cc(C#N)c(N)c2C(C)=O)c(OC)c1
- growth (786-0 renal): 102%
- growth (MALME-3M melanoma): 108%
- growth (SF-268 CNS): 103%
- growth (SF-295 CNS): 109%
- growth (UACC-257 melanoma): 109%
- growth (PC-3 prostate): 97.6%
- growth (UACC-62 melanoma): 98.1%
- growth (SK-MEL-28 melanoma): 109%
- growth (SK-MEL-2 melanoma): 126%
- growth (EKVX NSCLC): 98.6%
- growth (SN12C renal): 96.4%
- growth (UO-31 renal): 96.4%
- growth (TK-10 renal): 113%
- growth (ACHN renal): 101%
- growth (CAKI-1 renal): 102%
- growth (A498 renal): 97.8%
- growth (OVCAR-8 ovarian): 104%
- growth (OVCAR-5 ovarian): 112%
- growth (IGROV1 ovarian): 112%
- growth (OVCAR-3 ovarian): 105%

SMILES: CCOC(=O)C1=C(N)N(c2ccc(C)cc2)C2=C(C(=O)CC(C)(C)C2)C1c1ccccc1Br (stereo not given)
- growth (786-0 renal): 83.9%
- growth (MALME-3M melanoma): 109%
- growth (SF-268 CNS): 99.3%
- growth (SF-295 CNS): 90.5%
- growth (UACC-257 melanoma): 84.1%
- growth (PC-3 prostate): 32.4%
- growth (UACC-62 melanoma): 71.8%
- growth (SK-MEL-28 melanoma): 93.7%
- growth (SK-MEL-2 melanoma): 85%
- growth (EKVX NSCLC): 91%
- growth (SN12C renal): 85.2%
- growth (UO-31 renal): 76%
- growth (TK-10 renal): 110%
- growth (ACHN renal): 85.9%
- growth (CAKI-1 renal): 69.8%
- growth (A498 renal): 108%
- growth (OVCAR-8 ovarian): 90.1%
- growth (OVCAR-5 ovarian): 97.5%
- growth (IGROV1 ovarian): 110%
- growth (OVCAR-3 ovarian): 84.9%

SMILES: O=C(CN1CCN(c2ncnc3c2cnn3-c2ccccc2)CC1)Nc1ccc(Br)cc1
- growth (786-0 renal): -61.7% (active)
- growth (MALME-3M melanoma): -54.4% (active)
- growth (SF-268 CNS): 58.8%
- growth (SF-295 CNS): 83%
- growth (UACC-257 melanoma): 58.7%
- growth (PC-3 prostate): 49.1%
- growth (UACC-62 melanoma): 45.1%
- growth (SK-MEL-28 melanoma): 72%
- growth (SK-MEL-2 melanoma): 29.9%
- growth (EKVX NSCLC): 46.9%
- growth (SN12C renal): 39.1%
- growth (UO-31 renal): -77% (active)
- growth (TK-10 renal): 121%
- growth (ACHN renal): -88.1% (active)
- growth (CAKI-1 renal): -57% (active)
- growth (A498 renal): 90.9%
- growth (OVCAR-8 ovarian): 64.7%
- growth (OVCAR-5 ovarian): 78.2%
- growth (IGROV1 ovarian): 58.1%
- growth (OVCAR-3 ovarian): 60.6%

SMILES: COC(=O)CNC(=O)COc1c(OC)c(OC)cc2oc(-c3cccc(C(=O)Nc4ccc(Cl)cc4)c3)cc(=O)c12
- growth (786-0 renal): -24.3% (active)
- growth (MALME-3M melanoma): -26.1% (active)
- growth (SF-268 CNS): 21.9%
- growth (SF-295 CNS): 21.4%
- growth (UACC-257 melanoma): 58.7%
- growth (PC-3 prostate): 34.7%
- growth (UACC-62 melanoma): 12.7%
- growth (SK-MEL-28 melanoma): 20.5%
- growth (SK-MEL-2 melanoma): 12.7%
- growth (EKVX NSCLC): 64.1%
- growth (SN12C renal): 41%
- growth (UO-31 renal): 66.5%
- growth (TK-10 renal): 130%
- growth (ACHN renal): 47.2%
- growth (CAKI-1 renal): 55.8%
- growth (A498 renal): 119%
- growth (OVCAR-8 ovarian): -69% (active)
- growth (OVCAR-5 ovarian): 90.7%
- growth (IGROV1 ovarian): 58.4%
- growth (OVCAR-3 ovarian): 55.6%

SMILES: Fc1ccc(-c2csc(Nc3cccc(Nc4nc(-c5ccc(F)cc5)cs4)c3)n2)cc1
- growth (786-0 renal): 68.8%
- growth (MALME-3M melanoma): 83%
- growth (SF-268 CNS): 57.9%
- growth (SF-295 CNS): 90.4%
- growth (UACC-257 melanoma): 74.6%
- growth (PC-3 prostate): 35.2%
- growth (UACC-62 melanoma): 57.1%
- growth (SK-MEL-28 melanoma): 76.4%
- growth (SK-MEL-2 melanoma): 34.7%
- growth (EKVX NSCLC): 39.8%
- growth (SN12C renal): 47.2%
- growth (UO-31 renal): 31.3%
- growth (TK-10 renal): 94.5%
- growth (ACHN renal): 51.8%
- growth (CAKI-1 renal): 46.4%
- growth (A498 renal): 78.3%
- growth (OVCAR-8 ovarian): 67.9%
- growth (OVCAR-5 ovarian): 65.5%
- growth (IGROV1 ovarian): 41.8%
- growth (OVCAR-3 ovarian): 57.5%

SMILES: COc1ccccc1-n1cc(C#N)c(N)c1C(=O)c1ccc(Cl)cc1Cl
- growth (786-0 renal): 52.8%
- growth (MALME-3M melanoma): 37.6%
- growth (SF-268 CNS): 47.3%
- growth (SF-295 CNS): 19.9%
- growth (UACC-257 melanoma): 52.7%
- growth (PC-3 prostate): 18.8%
- growth (UACC-62 melanoma): 26.9%
- growth (SK-MEL-28 melanoma): 57.5%
- growth (SK-MEL-2 melanoma): -51.3% (active)
- growth (EKVX NSCLC): 29.6%
- growth (SN12C renal): 35%
- growth (UO-31 renal): 42.4%
- growth (TK-10 renal): 55.8%
- growth (ACHN renal): 48.3%
- growth (CAKI-1 renal): 33.8%
- growth (A498 renal): -0.709% (active)
- growth (OVCAR-8 ovarian): 34.7%
- growth (OVCAR-5 ovarian): 49.9%
- growth (IGROV1 ovarian): 38%
- growth (OVCAR-3 ovarian): 17.8%

SMILES: COc1cc2oc(-c3cccc(C(=O)Nc4ccc(Cl)cc4)c3)cc(=O)c2c(OCCN)c1OC
- growth (786-0 renal): -80.9% (active)
- growth (MALME-3M melanoma): -67.9% (active)
- growth (SF-268 CNS): -76.8% (active)
- growth (SF-295 CNS): -81.4% (active)
- growth (UACC-257 melanoma): -85.2% (active)
- growth (PC-3 prostate): -87.3% (active)
- growth (UACC-62 melanoma): -86.7% (active)
- growth (SK-MEL-28 melanoma): -88.1% (active)
- growth (SK-MEL-2 melanoma): -94.5% (active)
- growth (EKVX NSCLC): -84.6% (active)
- growth (SN12C renal): -91.1% (active)
- growth (UO-31 renal): -81.1% (active)
- growth (TK-10 renal): -91.2% (active)
- growth (ACHN renal): -92.5% (active)
- growth (CAKI-1 renal): -85% (active)
- growth (A498 renal): -93.9% (active)
- growth (OVCAR-8 ovarian): -85.5% (active)
- growth (OVCAR-5 ovarian): -87.4% (active)
- growth (IGROV1 ovarian): -73.7% (active)
- growth (OVCAR-3 ovarian): -87.8% (active)
